Bioassay records from PubChem BioAssay.
Pf growth 48h – P. falciparum growth inhibition at 48 hours (one generation). P. falciparum luciferase growth in erythrocytes, 48 h. Potency, µM (series often up to 28.7 µM), without a hit: top-dose activity change, negative = inhibition, usual class: inhibitors. 310,000 tested, 5.9% active. AID 504832; also: potency is read from the fitted curve at half-maximal effect
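A one-generation exposure of luciferase-tagged malaria parasites in RPMI 1640/Albumax erythrocyte culture, 37 C and 5% CO2. Inhibition is inferred from decreased luminescence after adding detection reagent.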
Pf growth 96h – P. falciparum growth inhibition at 96 hour, primary screen for plastid delayed-death inhibitors; P. falciparum luciferase reporter growth, 96 h; Potency, µM (doses to about 28.7 µM), for inactives: at the top dose activity change, negative = inhibition, hits mostly inhibitors; 320,000 tested, 6.9% active; AID 504834; also: potency is read from the fitted curve at half-maximal effect
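Compounds incubated with erythrocytes infected by luciferase-expressing P. falciparum (2% hematocrit, 0.05% parasitemia final) for 96 hours, 37 C in 5% CO2. Growth inhibition scored as decreased luciferase luminescence.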
Sm TGR inh – S. mansoni TGR enzyme inhibition; Q962Y6; purified TGR, DTNB reduction, TNB absorbance 405 nm; Potency, µM (doses to about 114 µM), for the others: top-dose activity change, negative = inhibition, usual class: inhibitors; 360,000 tested, 3% active; AID 485364; also: potency is read from the fitted curve at half-maximal effect; nearly all actives have a fitted effect of over 60% in size
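Kinetic colorimetric format: TGR-catalysed, NADPH-driven DTNB reduction monitored via TNB absorbance. Enzyme dispensed at 20 nM; compound exposure 15 min at room temperature before reaction start.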
HCMV inh – human cytomegalovirus inhibition; 410,000 tested, 4.5% active; HFF cells, HCMV-luciferase reporter, 72 h; hits give low values; activity change, negative = inhibition, % at 57.5 µM; AID 1259415; in the data active = activity change below about -60%; inconclusive = no clear call, values can overlap the other calls; inactive = above about -39%
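Inhibition of viral replication was scored as loss of reporter luminescence in HFFs infected with HCMV-luciferase (MOI 1 PFU/cell) for 72 h; compounds tested at 2 doses, normalized to buffer and Salinomycin controls.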
Giardia FBPA inh – blocks Giardia fructose-bisphosphate aldolase activity; A8B2U2; purified Giardia FBPA; Potency, µM (titrated, usually from 59.6 µM), for inactives: top-dose activity, negative = inhibition, hits mostly inhibitors; 290,000 tested, 0.71% active; AID 2451; also: potency is read from the fitted curve at half-maximal effect; nearly all actives have a fitted effect of over 55% in size
Target sequence (A8B2U2 whole entry, looked up): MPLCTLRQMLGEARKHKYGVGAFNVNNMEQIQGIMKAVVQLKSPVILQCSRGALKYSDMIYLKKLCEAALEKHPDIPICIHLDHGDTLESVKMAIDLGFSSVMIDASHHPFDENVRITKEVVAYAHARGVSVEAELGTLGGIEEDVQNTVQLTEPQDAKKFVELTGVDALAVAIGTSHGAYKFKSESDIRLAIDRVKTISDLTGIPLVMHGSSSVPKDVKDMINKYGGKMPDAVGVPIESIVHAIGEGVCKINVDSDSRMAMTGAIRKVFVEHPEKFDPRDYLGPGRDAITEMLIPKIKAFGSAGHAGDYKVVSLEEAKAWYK
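Giardia FBPA (40 nM reagent) was preincubated 10 min at RT with compound (up to 57.5 uM final), then substrate plus GAPDH/TPI/NAD/arsenate coupling system with diaphorase/resazurin was added; resorufin fluorescence (525/598 nm) was read after 20 min.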
The depositor's hits bear a star; ? = inconclusive; nt = not tested or not shown; [ ] = dose if it differs, or a comment. This is a sample that favours compounds with a hit; in the whole collection about 14% have one here. Unless noted, calls follow the shape of the dose curve; as a rule, active = well fitted curve in the direction sought with a large enough effect; inconclusive = small, poorly fitted or top-dose-only effect, or another doubt; inactive = no such curve, though single readings can be large; an effect the other way counts as inactive or inconclusive. % is scaled to controls: 0 for no effect and ±100 for the full control effect.

SMILES	Pf growth 48h	Pf growth 96h	Sm TGR inh	HCMV inh	Giardia FBPA inh
S=C(Nc1ccc(Cl)cc1)c1nc2ccccc2s1	69%	-16%	11%	31	7%
CCN(CC(=O)Nc1cc(Cl)ccc1C)C(=O)Cc1sc(C)nc1-c1ccc(F)cc1	?	4.7µM*	-11%	-21	nt
Cc1ccc(C)c(N2CCN(C(=O)c3ccc(CSc4nc5ccncc5[nH]4)cc3)CC2)c1	?	-30%	-9%	?	-14%
CNC(=S)Nc1ccc([N+](=O)[O-])cc1C	-4%	-27%	10µM*	1	1%
COc1ccc(OC)c(NC(=O)CN(c2ccc(C)cc2)S(=O)(=O)c2c(C)noc2C)c1	?	1.9µM*	-22%	12	-4%
CC1=[N+](C)c2c(ccc3cccnc23)C1(C)C	?	45%	20%	-108*	2µM*
O=C(CNc1ccc2ccccc2c1)N/N=C/c1ccc(OC(=O)/C=C/c2ccco2)cc1	8.3µM*	31%	-9%	-18	-9%
CCN(CC)c1ccc(N=Nc2nn(C)c(C)c2[N+](=O)[O-])cc1	?	3.7µM*	-9%	?	-13%
N#CC1=C(N)N2C(=C(C#N)C1c1cccc(Br)c1)Nc1ccccc12 (stereo not given)	8%	?	-11%	-97*	0%
CC(C)c1ccc(NC(=O)C2CCN(S(=O)(=O)c3cccc4nonc34)CC2)cc1	nt	nt	4%	-11	nt
COc1ccc(OC)c(Nc2nc(-c3sc(N)nc3C)cs2)c1	15µM*	nt	-28%	-4	?
COc1ccc(OC)c(NC(=O)CSc2nnc(Cc3cccn3C)n2CCc2ccccc2)c1	5.2µM*	12µM*	-15%	-22	2%
O=C(Nc1ccc(Cl)cc1C(=O)c1ccccn1)c1ccccc1	nt	nt	nt	20	nt
C[S+](C)CC[C@H](N)C(=O)O	-4%	0%	nt	nt	nt
CCN(CC)CCNC(=O)c1ccc2c(=O)n3nc(Nc4ccccc4OC)sc3nc2c1	nt	nt	0%	-101*	nt
CCn1c(=O)c([N+](=O)[O-])c(NCCc2ccccc2)c2ccccc21	?	?	1%	nt	-4%
Nc1ncc(Br)cc1S(=O)(=O)Nc1cc(C(F)(F)F)cc(C(F)(F)F)c1	17%	12%	-17%	-101*	nt
Nc1nc2c(nc(Br)n2C2CC(O)C(CO)O2)c(=O)[nH]1 (stereo not given)	nt	nt	nt	nt	0%
Cc1cccc(Nc2nnc(SCC(=O)Nc3cccc(S(=O)(=O)N4CCCCC4)c3)s2)c1	29%	-16%	-9%	-8	-2%
Cc1ccc(NC(C)C(=O)N/N=C/c2ccc([N+](=O)[O-])s2)cc1 (stereo not given)	?	15µM*	4%	-70*	1%
O=C(Nc1nc(-c2cccs2)cs1)c1ccc(S(=O)(=O)N2CCCCC2)cc1	?	-7%	7%	-67*	0%
